# Reference: PubChem BioAssay AID504534 (National Center for Advancing Translational Sciences (NCATS), 2011)
# Records with an inconclusive call do not appear. Unmarked numbers belong to inactive results. Calls follow the shape of the dose curve; as a rule, active = well fitted curve in the direction sought with a large enough effect; inconclusive = small, poorly fitted or top-dose-only effect, or another doubt; inactive = no such curve, though single readings can be large or run the other way.
# Experiment: Secondary Assay for Inhibitors of Human Cdc-like kinase 4 (Clk4): HEK-293 Cell Viability Assay;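 also: % of control where 0% means no effect; cytotoxic hits lower the ATP light signal so activity reflects loss of viability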
# Conditions: HEK-293 viability, ATP luminescence (CellTiter-Glo), 24/48 h; series mostly up to 46.1 µM; activity change, negative = cytotoxicity: at the top concentration
# Outline: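 Cytotoxicity was measured as ATP luminescence (CellTiter-Glo) after 24 or 48 h compound exposure at 37 degrees C. HEK-293 cells in MEM with 10% FBS had been seeded 4 h earlier.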
row,Structure (SMILES),"activity change, negative = cytotoxicity"
1,CCNC(=O)c1ccc(-c2ccc3ncnc(NCc4ccc(C)o4)c3c2)o1,-9.43%
2,CCOC(=O)c1ccoc1-c1ccc2ncnc(NCc3ncc[nH]3)c2c1,-11.2%
3,Cn1ccc2cc(-c3ccc4ncnc(NCc5cccnc5)c4c3)ccc21,5.41%
4,Cc1ccc(CNc2ncnc3ccc(-c4ccoc4C)cc23)o1,-14.1%
5,c1nc(OCc2cnc[nH]2)c2cc(-c3ccc4c(c3)OCO4)ccc2n1,5.34%
6,CCN(CCc1cn(C)cn1)c1ncnc2ccc(-c3ccc4c(c3)OCO4)cc12,-6.06%
7,c1cncc(CNc2ncnc3ccc(-c4ccoc4)cc23)c1,-11.3%
8,c1c[nH]c(CNc2ncnc3ccc(-c4ccoc4)cc23)n1,-0.655%
